Among the data in PubChem BioAssay are growth inhibition, inhibition and outcome values, retold here.

The structures appear in SMILES notation. Values without a mark were called inactive. For some of these results: Potency and affinity values are given separately. Activity calls are given as the source filed them. Unless noted, no rule for the calls is given here.

Experiment [1] is described as follows: antimalarial activity against Dd2 strain (AID 2302;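 active = growth inhibition above 50% at the single 2 µM test dose, taken to imply half-maximal potency below 2 µM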;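 also: 0% = DMSO untreated growth and 100% = chloroquine plus artemisinin killed control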). Particulars: P. falciparum Dd2 in RBCs, LDH growth readout, 72 h; at 2 µM; stronger effect = higher value.
Experiment [2] is described as follows: HepG2 cytotoxicity, primary screen, cytotoxicity control for P. falciparum antimalarial project, cell-based, ATP luminescence (AID 2303;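 active = inhibition above 50%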;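 also: 0% = DMSO wells and 100% = digitonin-killed cells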). Particulars: HepG2 viability, 24-48 h, at 10 µM, stronger effect = higher value.
For experiment [3], the target named is L-lactate dehydrogenase (Plasmodium falciparum (isolate CDC / Honduras)) (UniProt Q27743). Briefly: PfLDH activity inhibition – cell lysate, 3D7 strain, counter-screen for P. falciparum growth inhibition project (AID 2304).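 Also: 0% = vehicle and 100% = reference inhibitor.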 The conditions noted are these: P. falciparum 3D7 crude extract, LDH APAD/NBT absorbance; at 2 µM; stronger effect = higher value.
Chain of L-lactate dehydrogenase (Plasmodium falciparum (isolate CDC / Honduras)) (Q27743 whole entry, looked up): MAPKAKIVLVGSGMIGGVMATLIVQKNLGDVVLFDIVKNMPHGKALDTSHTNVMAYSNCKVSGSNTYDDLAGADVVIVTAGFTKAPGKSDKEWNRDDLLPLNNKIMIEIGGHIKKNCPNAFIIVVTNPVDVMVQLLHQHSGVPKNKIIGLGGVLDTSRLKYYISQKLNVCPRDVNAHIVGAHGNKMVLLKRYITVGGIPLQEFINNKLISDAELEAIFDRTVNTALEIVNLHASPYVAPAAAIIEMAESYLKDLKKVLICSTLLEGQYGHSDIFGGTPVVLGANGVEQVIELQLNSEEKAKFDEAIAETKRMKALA
Experiment [4] is described as follows: inhibition of 3D7 malaria parasite growth – strain 3D7 (AID 2306).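 Also: 0% = DMSO wells and 100% = chloroquine plus artemisinin control wells.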 Particulars: P. falciparum 3D7 erythrocytic growth, LDH absorbance, 72 h; at 2 µM; stronger effect = higher value.
For experiment [5], the target named is Calcium-dependent protein kinase 1 (Plasmodium falciparum (isolate 3D7)) (UniProt P62344). Briefly: PfCDPK1 kinase inhibitors, biochemical, TCAMS library (AID 1159585; cut-off not given, nearly all actives have IC50 up to about 0.98 µM;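 also: inhibitors leave more ATP so luminescence rises with inhibition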). Particulars: recombinant PfCDPK1, Kinase-Glo ATP depletion luminescence.
Chain of Calcium-dependent protein kinase 1 (Plasmodium falciparum (isolate 3D7)) (P62344 whole entry, looked up): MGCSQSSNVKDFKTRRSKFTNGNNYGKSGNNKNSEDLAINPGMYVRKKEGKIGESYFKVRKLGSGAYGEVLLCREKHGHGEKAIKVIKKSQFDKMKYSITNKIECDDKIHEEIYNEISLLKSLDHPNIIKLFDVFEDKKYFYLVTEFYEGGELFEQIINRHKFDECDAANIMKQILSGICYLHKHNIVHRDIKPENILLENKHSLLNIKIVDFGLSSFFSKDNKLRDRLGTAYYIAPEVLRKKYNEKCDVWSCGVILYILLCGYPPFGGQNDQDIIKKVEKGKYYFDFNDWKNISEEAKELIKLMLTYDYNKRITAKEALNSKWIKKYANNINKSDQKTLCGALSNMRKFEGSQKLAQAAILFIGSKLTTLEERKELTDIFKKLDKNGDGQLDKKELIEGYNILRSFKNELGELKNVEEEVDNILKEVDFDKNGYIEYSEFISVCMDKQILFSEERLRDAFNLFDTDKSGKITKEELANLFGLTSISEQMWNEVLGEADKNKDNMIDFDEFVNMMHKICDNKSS
In experiment [6] the target is Plasmodium falciparum protein kinase 6 (PK6, PF3D7_1337100) (UniProt Q8IDW1). Kind of experiment: PfPK6 kinase inhibitors, biochemical, TCAMS library (AID 1159586). Particulars: recombinant PfPK6, Kinase-Glo ATP depletion luminescence.
Chain of Plasmodium falciparum protein kinase 6 (PK6, PF3D7_1337100) (Q8IDW1 1-305): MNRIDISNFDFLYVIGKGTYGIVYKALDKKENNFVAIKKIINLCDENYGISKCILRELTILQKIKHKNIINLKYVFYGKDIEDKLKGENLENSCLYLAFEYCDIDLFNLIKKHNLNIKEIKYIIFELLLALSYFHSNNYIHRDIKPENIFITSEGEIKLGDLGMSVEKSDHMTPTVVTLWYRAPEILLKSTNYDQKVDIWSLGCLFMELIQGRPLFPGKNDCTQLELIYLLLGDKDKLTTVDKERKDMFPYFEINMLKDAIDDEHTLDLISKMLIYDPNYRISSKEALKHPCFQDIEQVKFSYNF
For experiment [7], the target named is Protein kinase 7 (PK7), Plasmodium falciparum 3D7 (PF3D7_0213400) (UniProt Q7YTF7). Briefly: inhibition of Plasmodium PK7 catalytic activity – biochemical, TCAMS antimalarial set, Kinase-Glo luminescence (AID 1159587). The conditions noted are these: recombinant PfPK7, Kinase-Glo ATP depletion luminescence.
Chain of Protein kinase 7 (PK7), Plasmodium falciparum 3D7 (PF3D7_0213400) (Q7YTF7 1-343): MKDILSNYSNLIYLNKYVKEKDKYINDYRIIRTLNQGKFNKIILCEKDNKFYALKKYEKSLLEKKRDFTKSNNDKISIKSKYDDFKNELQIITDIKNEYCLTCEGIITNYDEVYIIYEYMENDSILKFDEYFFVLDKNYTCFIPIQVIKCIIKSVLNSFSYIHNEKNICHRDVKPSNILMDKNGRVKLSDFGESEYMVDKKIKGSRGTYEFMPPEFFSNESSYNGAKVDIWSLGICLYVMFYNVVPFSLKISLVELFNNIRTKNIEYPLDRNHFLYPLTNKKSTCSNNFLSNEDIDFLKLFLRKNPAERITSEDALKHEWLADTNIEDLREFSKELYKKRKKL
The target in experiment [8] is Calcium-dependent protein kinase 4 (Plasmodium falciparum (isolate 3D7)) (UniProt Q8IBS5). Kind of experiment: PfCDPK4 kinase inhibitors, biochemical, TCAMS library (AID 1159588; cut-off not given, nearly all actives have IC50 up to about 0.91 µM). Particulars: recombinant PfCDPK4, Kinase-Glo ATP depletion luminescence.
Chain of Calcium-dependent protein kinase 4 (Plasmodium falciparum (isolate 3D7)) (Q8IBS5 whole entry, looked up): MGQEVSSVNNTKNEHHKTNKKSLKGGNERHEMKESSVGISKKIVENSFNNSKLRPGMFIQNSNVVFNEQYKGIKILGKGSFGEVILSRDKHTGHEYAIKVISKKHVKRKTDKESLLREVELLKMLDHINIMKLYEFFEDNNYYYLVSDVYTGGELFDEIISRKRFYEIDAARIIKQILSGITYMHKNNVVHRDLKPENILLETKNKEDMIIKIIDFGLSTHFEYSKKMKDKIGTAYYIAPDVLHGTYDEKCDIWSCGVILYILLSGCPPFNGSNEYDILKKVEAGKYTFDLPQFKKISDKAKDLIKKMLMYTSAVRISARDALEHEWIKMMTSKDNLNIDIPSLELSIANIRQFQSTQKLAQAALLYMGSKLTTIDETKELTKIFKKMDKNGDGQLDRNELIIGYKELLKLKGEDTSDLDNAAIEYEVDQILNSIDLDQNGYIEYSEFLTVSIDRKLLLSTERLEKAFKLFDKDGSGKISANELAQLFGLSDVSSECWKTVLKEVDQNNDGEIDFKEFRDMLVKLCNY

For the compound `CCOC(=O)c1ccc(N2CCN(c3cc(C)ccc3C)CC2)c(NC(=O)Nc2ccc(Cl)c(Cl)c2)c1`, the values for the growth inhibition in experiment [1] and in experiment [4] were 42% and 100% (active), respectively. Moreover, the inhibition was 7% in experiment [2] and -2% in experiment [3]. Moreover, the outcome in experiment [5], in experiment [6], in experiment [7] and in experiment [8] was inactive.
`COc1ccc(CNCc2ccc(-c3ccc(-c4nc5ccc(C(F)(F)F)cc5[nH]4)cc3)cc2)cc1`: the growth inhibition in experiment [1] is 99% (active); in experiment [4], 102% (active). The inhibition in experiment [2] was 75% (active); in experiment [3] it was 7%. Also, the outcome in experiment [5], in experiment [6], in experiment [7] and in experiment [8] was inactive.
Regarding `CN1CCC(NCc2ccc(-c3cccc(S(=O)(=O)NCC4CCCO4)c3)cc2)CC1` (stereo not given), the growth inhibition in experiment [1] is 0%; in experiment [4] it was 90% (active). In addition, the inhibition in experiment [2] is 8%; in experiment [3] it was -1%. Moreover, the result in experiment [5], in experiment [6], in experiment [7] and in experiment [8] was inactive.
Take `O=C(c1ccc(-c2cccc(-c3nc4ccc(C(F)(F)F)cc4[nH]3)c2)cc1)N1CCCCC1CN1CCC(O)C1` (stereo not given): the growth inhibition is 98% (active) in experiment [1] and 100% (active) in experiment [4]. The inhibition is 29% in experiment [2] and -11% in experiment [3]. Further, the outcome in experiment [5], in experiment [6], in experiment [7] and in experiment [8] was inactive.
On to `CCOc1ccc(C2CCN(CCCCNC(=O)c3ccc(NC(=O)c4ccc(Cl)cc4)cc3)CC2)c(Cl)c1`, for which the growth inhibition in experiment [1] was 96% (active); in experiment [4] it was 101% (active). For the same compound, the inhibition was 32% in experiment [2] and -2% in experiment [3]. Besides, the outcome in experiment [5], in experiment [6], in experiment [7] and in experiment [8] was inactive.
Turning to `O=C(Nc1ccc(C(F)(F)F)cc1)Nc1cccc([N+](=O)[O-])c1`, the growth inhibition in experiment [1] was 98% (active); in experiment [4], 101% (active). Besides, the figures for the inhibition in experiment [2] and in experiment [3] were 20% and 4%, respectively. For the same compound, the result in experiment [5], in experiment [6], in experiment [7] and in experiment [8] was inactive.
With `CCCCCCCCNCc1c(O)ccc2ccccc12`, the growth inhibition in experiment [1] was 94% (active); in experiment [4] it was 99% (active). In addition, the inhibition in experiment [2] is -11%; in experiment [3], 0%. Also, the outcome in experiment [5], in experiment [6], in experiment [7] and in experiment [8] was inactive.
Consider `Fc1ccc(CNc2ccc3ncc(-c4cccnc4)n3n2)cc1`, for which the growth inhibition is 7% in experiment [1] and 87% (active) in experiment [4]. For the same compound, the inhibition is 7% in experiment [2] and -2% in experiment [3]. Moreover, the outcome in experiment [5], in experiment [6], in experiment [7] and in experiment [8] was inactive.
Consider `COc1ccc(-c2nc(NCc3ccccc3)c3cc(OC)c(OC)cc3n2)cc1`, for which the growth inhibition in experiment [1] is 100% (active); in experiment [4] it was 101% (active). The results for the inhibition in experiment [2] and in experiment [3] were 15% and -1%, respectively. The outcome in experiment [5], in experiment [6], in experiment [7] and in experiment [8] was inactive.
Regarding `O=C(/C=C/c1ccc(Cl)c(Cl)c1)NCCCCCN1CCC(NC(=O)c2ccc(F)cc2)CC1`, the growth inhibition was 13% in experiment [1] and 102% (active) in experiment [4]. The inhibition in experiment [2] is 14%; in experiment [3], -1%. For the same compound, the outcome in experiment [5], in experiment [6], in experiment [7] and in experiment [8] was inactive.
For the compound `COc1cc2ncnc(NCCc3ccccc3Cl)c2cc1OC`, the growth inhibition in experiment [1] was 11%; in experiment [4], 88% (active). Moreover, the inhibition in experiment [2] was 0%; in experiment [3], 3%. The result in experiment [5], in experiment [6], in experiment [7] and in experiment [8] was inactive.
As to `CCN(CCO)CCc1cccc(Nc2nccc(-c3c(-c4ccc(NC(=O)C(C)(C)C)cc4)nn4ccccc34)n2)c1`, the growth inhibition in experiment [1] is 96% (active); in experiment [4] it was 101% (active). Moreover, the inhibition in experiment [2] is 62% (active); in experiment [3], 4%. Besides, the outcome in experiment [5], in experiment [6], in experiment [7] and in experiment [8] was inactive.
Take `OC(CNC1CCCCC1)Cn1c2ccccc2c2ccccc21` (stereo not given): the growth inhibition was 92% (active) in experiment [1] and 97% (active) in experiment [4]. Besides, the results for the inhibition in experiment [2] and in experiment [3] were 11% and 0%, respectively. Further, the outcome in experiment [5], in experiment [6], in experiment [7] and in experiment [8] was inactive.
For the compound `COc1ccc2nccc([C@@H](O)CN3CCC(NCc4ccc5c(c4)NC(=O)CO5)CC3)c2c1`, the growth inhibition is 6% in experiment [1] and 99% (active) in experiment [4]. Also, the values for the inhibition in experiment [2] and in experiment [3] were 1% and 5%, respectively. Also, the outcome in experiment [5], in experiment [6], in experiment [7] and in experiment [8] was inactive.
As to `Cc1nn(-c2ccc(Cl)cc2)c2[nH]c(CN3CCN(c4cccc(Cl)c4)CC3)cc(=O)c12`, the growth inhibition in experiment [1] and in experiment [4] was 98% (active) each time. The inhibition was 0% in experiment [2] and -3% in experiment [3]. Also, the outcome in experiment [5], in experiment [6], in experiment [7] and in experiment [8] was inactive.
For `Cc1ccc(NC(=O)c2ccc(NCCCN(C)Cc3ccccc3)c([N+](=O)[O-])c2)cc1F`, the growth inhibition is 61% (active) in experiment [1] and 101% (active) in experiment [4]. Moreover, the figures for the inhibition in experiment [2] and in experiment [3] were 12% and -7%, respectively. Also, the result in experiment [5], in experiment [6], in experiment [7] and in experiment [8] was inactive.
Take `N#Cc1ccc(/C=C/C(=O)NCCCCCN2CCCN(C(=O)Nc3ccc(Cl)c(C(F)(F)F)c3)CC2)cc1`: the growth inhibition is 13% in experiment [1] and 98% (active) in experiment [4]. Besides, the inhibition in experiment [2] was 28%; in experiment [3], 0%. Further, the result in experiment [5], in experiment [6], in experiment [7] and in experiment [8] was inactive.
For the compound `Cc1cnc(CCNC(=O)c2cc(-c3ccc(Cl)cc3)cs2)[nH]1`, the growth inhibition is 7% in experiment [1] and 101% (active) in experiment [4]. The inhibition was 12% in experiment [2] and 4% in experiment [3]. The result in experiment [5], in experiment [6], in experiment [7] and in experiment [8] was inactive.
For `N#CC1(c2ccccc2)CCN(c2nc(NCCCN3CCCC3=O)nc(N3CCCC4CCCCC43)n2)CC1` (stereo not given), the growth inhibition in experiment [1] was 92% (active); in experiment [4], 95% (active). The inhibition was -2% in experiment [2] and 3% in experiment [3]. Further, the outcome in experiment [5], in experiment [6], in experiment [7] and in experiment [8] was inactive.
Regarding `c1cc(CN2CCc3ccccc3CC2)cc(-c2c[nH]c3nc(NC4CCCC4)ncc23)c1`, the growth inhibition in experiment [1] was 49%; in experiment [4] it was 99% (active). For the same compound, the inhibition in experiment [2] was 31%; in experiment [3] it was -3%. Moreover, the result in experiment [5], in experiment [6], in experiment [7] and in experiment [8] was inactive.
